Consider 54 compounds from ChEMBL document CHEMBL4513216, “Probing the Open Global Health Chemical Diversity Library for Multistage-Active Starting Points for Next-Generation Antimalarials” (ACS Infect Dis, 2020).

Hit rate of the full screen: of about 69,000 compounds, about 8,600 (12%) showed an effect of 50% or more. For the sample, strong results were picked, then their nearest neighbours and some compounds at random.

This assay has as its system Plasmodium berghei. Briefly: Screen against P. berghei liver stage (PbLuc), transformed with Luciferase, at 10uM. The assay is classed as functional, HepG2. As to conditions: tested at 10 uM.
As to `Cc1nc2cc(C(=O)N3CCn4c(nnc4C4CC4)C3)ccc2s1`, the INHIBITION stood at 10.9%.

Turning to `Cc1ccc(CN2CC[C@H](O)[C@@H](n3ccc(=O)[nH]c3=O)CC2)cc1`, the INHIBITION was 37.6%.

Turning to `N#CCCN(Cc1cccnc1)C(=O)c1cc(Cl)c[nH]1`, the INHIBITION is 30.3%.

Turning to `CC(C)c1cc(NC(CO)CO)n2nccc2n1`, the INHIBITION is 33.2%.

In the case of `COc1ccc(C)cc1NC(=O)CNc1ccn(CC(N)=O)n1`, the INHIBITION stood at -41.6%.

`CCCC(=O)n1ccn(S(=O)(=O)c2ccc(C)cc2)c1=O`: the INHIBITION was determined as 5.18%.

Consider `CC(C)C(=O)N1CCCC(Cc2ccccn2)C1` (centres undefined), for which the INHIBITION was determined as 25%.

`COCC(=O)NC[C@]12COC[C@H]1CN(Cc1ccc3c(c1)OCO3)C2`: the INHIBITION turned out to be 0.453%.

`CN(C(=O)c1ncn2c1CN(C)S(=O)(=O)c1ccccc1-2)C1CC1`: the INHIBITION was determined as -30%.

As for `Cc1cnc(CN(Cc2ccc(Cl)s2)C2CCN(C)C2)o1` (centres undefined), the INHIBITION is recorded as 51.2%.

As for `COCCN1CCC1c1cc(N)nc(C)n1` (centres undefined), the INHIBITION amounted to 26.7%.

For the compound `Cc1ccc(CC(=O)N(C)CC2(O)CCCN(c3ccccn3)C2)s1` (centres undefined), the INHIBITION is recorded as -2.11%.

On to `CN(C)C(c1ccccn1)C1CCC(CNC(=O)C2CCCC2)CC1` (centres undefined), for which the INHIBITION came to 14.6%.

In the case of `Cc1noc(CN2CCCC(Cn3nc(C)nc3C)C2)n1` (centres undefined), the INHIBITION stood at 27.8%.

On to `Cc1ncsc1C(=O)NC1CCN(CCC(N)=O)CC1`, for which the INHIBITION stood at 24%.

Take `CO[C@@H]1CCN(Cc2nccs2)C[C@@H]1Cc1ccccc1`: the INHIBITION is given as 62.5%.

On to `CC(C)c1n[nH]c(C(=O)Nc2ccccn2)c1Br`, for which the INHIBITION is 67.4%.

Consider `Cc1c(C(C)N)cnn1-c1cccc2ccccc12` (centres undefined), for which the INHIBITION is given as 7.24%.

`O=C1COC2(CCN(Cc3cccs3)CC2)CN1c1ccsc1`: the INHIBITION was 21.1%.

On to `O=C(NCCCN1CCOCC1)c1ccc(Cl)cc1Cl`, for which the INHIBITION was found to be -4.52%.

For the compound `O=C(c1ccoc1)N1CCC2(CC1)COC(COc1ccccn1)C2` (centres undefined), the INHIBITION came to 73.6%.

As to `CC(C)(C)c1csc(CN2CCN(S(=O)(=O)c3cccnc3)CC2)n1`, the INHIBITION is listed as 29%.

Regarding `CC(CC#N)N(C)Cc1ccccc1F` (centres undefined), the INHIBITION is on record as 30.9%.

In the case of `Cc1oncc1C(=O)N1CC[C@H]2[C@H]1CCN2S(C)(=O)=O`, the INHIBITION was found to be 62.9%.

In the case of `CC(Cn1ccnc1)NC(=O)N1CCN(Cc2ccsc2)CC1` (centres undefined), the INHIBITION is on record as 31.9%.

For `CN(CCc1cnn(C)c1)C(=O)CN1C(=O)OC[C@@H]1c1ccccc1`, the INHIBITION came out at 50.8%.

For the compound `Cc1ccc(-c2nc(CNCC3CN(C)CCO3)co2)cc1` (centres undefined), the INHIBITION was -12.2%.

Turning to `COc1ccc(COCC(O)CNC(=O)c2cc(C)cc(C)c2)cc1` (centres undefined), the INHIBITION was 17.7%.

On to `Cc1ncsc1CN1CCN(C2CCOCC2)CC(C(N)=O)C1` (centres undefined), for which the INHIBITION turned out to be 25.6%.

With `CC(CC#N)n1ccc(C(F)(F)F)n1` (centres undefined), the INHIBITION is -6.3%.

For the compound `COc1cc(-c2cccc3c2OC(CN)C3)cc(OC)c1OC` (centres undefined), the INHIBITION is reported as 48%.

Take `Cc1nc(C)c(C(=O)N2Cc3ccccc3OCC2CN(C)C)o1` (centres undefined): the INHIBITION is reported as 11.8%.

Turning to `N#CC1Sc2nnc(-c3ccccc3Br)n2N=C1N` (centres undefined), the INHIBITION worked out at 16.2%.

On to `Cc1nc(C)c(CCNc2ccc(S(N)(=O)=O)cc2C#N)s1`, for which the INHIBITION was 49.9%.

Turning to `CC1CN(CC(=O)NCCc2ccncc2)Cc2ccccc2O1` (centres undefined), the INHIBITION is on record as 60.9%.

Turning to `Cc1cc(NC2CC3(CCN(Cc4csc(C)n4)C3)C2)ncn1` (centres undefined), the INHIBITION was -31.1%.

In the case of `CCN1C[C@H]2[C@@H](C1)N(S(=O)(=O)c1cccnc1)CC[C@H]2OC`, the INHIBITION is on record as 59.1%.

Regarding `CCc1nc(CN(C(C)=O)C2CCN(Cc3csc(C)n3)C2)no1` (centres undefined), the INHIBITION is on record as -13.5%.

Turning to `CNC(=O)c1cc(C2CCCNC2)n[nH]1` (centres undefined), the INHIBITION worked out at 5.34%.

For the compound `CNc1c(NCc2ccco2)c(=O)c1=O`, the INHIBITION stood at 33.5%.

With `CNC(=O)[C@@H](c1ccccc1)N1CCC[C@H]1C(=O)NCc1ccccn1`, the INHIBITION is listed as 34.6%.

For the compound `Cn1ncc2ccc(C3CCCN(Cc4cccs4)C3)nc21` (centres undefined), the INHIBITION is given as 20.74%.

On to `O=C(C1CC1)N1CC2(CCN(CC3CC3)CC2)c2cc(F)ccc21`, for which the INHIBITION is recorded as -15.9%.

`C[C@H]1CN(CC2CCOCC2)C[C@@]12CCN(Cc1cccnc1)C2=O`: the INHIBITION is reported as 3.81%.

With `COc1cc(C)c(CN2CCc3nc4ccsc4c(=O)n3CC2)cc1C`, the INHIBITION amounted to 89.3%.

As to `COc1ccccc1CC(=O)N(C)Cc1cc(C)on1`, the INHIBITION came out at 10%.

For the compound `COCCCN(CCOC)C(=O)Nc1ccc(C)cc1C`, the INHIBITION is on record as 7.9%.

Turning to `CCOc1c(CNC2CSCCSC2)cccc1OC`, the INHIBITION is 24.9%.

For the compound `COC1COC2(CCN(Cc3ccccc3F)CC2)C1` (centres undefined), the INHIBITION is on record as 3.25%.

Regarding `CC(C)c1nc2c(n1C)CCN(Cc1nc(-c3ccoc3)no1)C2`, the INHIBITION is 25.6%.

Turning to `CCc1ccccc1CNC(=O)NCc1cnn(C)c1`, the INHIBITION is on record as 13.9%.

As for `CN(C)CCO[C@@H]1CC[C@H]2[C@H]1OCCN2C(=O)CCc1ccccc1`, the INHIBITION turned out to be 5.65%.

In the case of `Cc1cc(-c2ccccc2C(=O)O)nc(C2CCCN(C)C2)n1` (centres undefined), the INHIBITION is given as 30.8%.

Take `COCc1cc(N(C)CCC(O)c2ccccc2)n2nccc2n1` (centres undefined): the INHIBITION worked out at -27.3%.
